Measured values from PubChem BioAssay (NCATS).
Results filed as inconclusive are left out. Activity calls are given as the source filed them. Unless noted, the call rests on the fitted dose curve; in most records, active means well fitted curve in the direction sought with a large enough effect; inconclusive means small, poorly fitted or top-dose-only effect, or another doubt; inactive means no such curve, though single readings can be large; an effect the other way counts as inactive or inconclusive.

Assays:
[1] = qHTS Assay for Identifying Gametocytocidal Compounds (AID 743244);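 further: on the % scale 0 is the no-effect control and ±100 the full control effect; actives lower the fluorescent signal which means gametocytes are killed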; conditions: P. falciparum 3D7 stage III-V gametocytes, alamarBlue, 72 h; max response: stronger effect = lower value
Method in brief: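 A resazurin-based viability read-out was applied to mature P. falciparum gametocytes: 72 h compound treatment, then 24 h dye incubation, with falling fluorescence signalling gametocytocidal effect.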

[2] = qHTS profiling for inhibitors of Plasmodium falciparum (3D7) proliferation (AID 743322);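 further: infected erythrocytes exposed to compound for 72 h before lysis; 100% = DMSO vehicle wells and 0% = 0.29 µM artemisinin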; conditions: P. falciparum 3D7 proliferation; at 28.7 µM (top of the series) unless noted
Method in brief: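 Erythrocytes infected with P. falciparum (0.3% parasitemia, 2.5% hematocrit) incubated with compounds 72 h at 37 C, 5% CO2. Lysis with saponin/Triton buffer containing SYBR Green I, overnight at room temperature in the dark; DNA fluorescence (485/535 nm) normalised to 0.29 uM artemisinin and DMSO.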

[3] = qHTS profiling for inhibitors of Plasmodium falciparum (DD2) proliferation (AID 743323; call rule not given here); conditions: lower = more inhibition; at 28.7 µM (top of the series) unless noted
Method in brief: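 P. falciparum Dd2-infected erythrocytes (0.3% parasitemia, 2.5% hematocrit) exposed 72 h at 37 C, 5% CO2. Lysis with SYBR Green, overnight at room temperature, fluorescence 485/535 nm; normalized to 0.29 uM artemisinin and DMSO.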

[4] = qHTS profiling for inhibitors of Plasmodium falciparum (HB3) proliferation (AID 743324); conditions: Plasmodium falciparum HB3 blood-stage proliferation; at 28.7 µM (top of the series) unless noted;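 further: 100% = DMSO vehicle wells and 0% = artemisinin-treated control wells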
Method in brief: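 P. falciparum HB3 grown in erythrocytes (0.3% parasitemia, 2.5% hematocrit final) with compound for 72 h at 37 C, 5% CO2. Parasite DNA detected by SYBR Green after saponin/triton lysis overnight; normalized to 0.29 uM artemisinin and DMSO.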

CCCC(=O)Nc1ccc(OCC(O)CNC(C)C)c(C(C)=O)c1 (configuration not stated)
max response [1]: 19.2% (inactive)

COc1cccc(CCc2ccccc2OCC(CN(C)C)OC(=O)CCC(=O)O)c1 (configuration not stated)
remaining parasite growth % (stronger effect = lower value) [2]: 1.08% | activity, percent of control [3]: 1.06% | remaining proliferation (% of control), lower = more inhibition [4]: 1.2%

CN1CCN(CCCN2c3ccccc3Sc3ccc(S(=O)(=O)N(C)C)cc32)CC1
remaining parasite growth % (stronger effect = lower value) [2]: 1.46% [at 9.63 µM] | activity, percent of control [3]: 2.48% [at 9.63 µM] | remaining proliferation (% of control), lower = more inhibition [4]: 1.27% [at 9.63 µM]
